From PubChem BioAssay
KinaseGlo FLuc – counter-screen: inhibitors of Kinase-Glo firefly luciferase | Q27757 | Kinase-Glo luciferase, ATP luminescence, 8 min | Potency, µM (highest dose often 38.3 µM), for the others: top-dose activity change, negative = inhibition, most hits filed as inhibitors | actives 0.28% (n = 200,000) | AID 1379; active means well fitted inhibition curve with a large enough effect; inconclusive means small, poorly fitted or top-dose-only effect; further: potency means the concentration at half of the fitted maximal effect; nearly all actives have a fitted effect of over 60% in size
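Light output from Kinase-Glo luciferase with luciferin and 10 uM ATP in 50 mM imidazole pH 7.2, KCl, MgCl2, Tween 20, BSA; compound pin-delivered, 8-min ambient incubation, then luminescence read.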
PNC assembly inh – blocks assembly of the perinucleolar compartment; actives 3.1% (n = 140,000); PC3M PTB-GFP, PNC prevalence imaging, 16 h; hits give low values; activity change (PNC), negative = inhibition, % at 10 µM;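 active means readout at or below -70, meaning at least 70% loss of cells showing the perinucleolar compartment, a nuclear body marking cancer cells; inconclusive means readout between -30 and a set limit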;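 further: plate controls were DMSO wells for no effect and camptothecin positive control wells for full effect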
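PC3M cells stably expressing PTB-GFP, 750–1000 cells/well, treated 16 h at 37 °C with compound (23 nl of library stock), in duplicate. After paraformaldehyde fixation and Hoechst stain, imaged at 20x; PNC prevalence scored by image analysis.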
IMPase cell inh – membrane-permeable compound that blocks inositol monophosphatase | AID 901 | 120,000 tested, under 10 active | inhibition (IP1 accumulation), % at 46.1 µM | CHO-M1 cells, IP1 accumulation, HTRF TR-FRET ratio | P97697; active means well fitted curve in the direction sought with a large enough effect in the signal ratio, not every such curve was filed as active; inconclusive means small, poorly fitted or top-dose-only effect, or a change in a side signal; inactive means no such curve, though single readings can be large or run the other way; the % refers to the signal ratio;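 further: cells stimulated with carbachol in lithium chloride buffer; plate controls were DMSO basal wells for no effect and reference inhibitor wells for full effect; higher means more IMPase inhibition seen as more IP1 and lower FRET ratio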
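Measured: the HTRF emission ratio (665/620 nm) plus the 620 nm donor channel, each fitted to the Hill equation to give AC50. Cells were CHO-M1 given compounds up to 46 uM and a 30 min carbachol stimulation at 37C.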
ALDH1A1 inh – ALDH1A1 (human) enzyme inhibition. Potency, µM (series often up to 75.3 µM), inactives show at the highest dose activity, negative = inhibition, usual class: inhibitors. actives 7.3% (n = 220,000). AID 1030. Purified ALDH1A1, NADH fluorescence, propionaldehyde substrate;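 further: potency means the concentration at half of the fitted maximal effect; plate controls were no enzyme wells and a reference inhibitor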
Target sequence (P00352 whole entry, looked up): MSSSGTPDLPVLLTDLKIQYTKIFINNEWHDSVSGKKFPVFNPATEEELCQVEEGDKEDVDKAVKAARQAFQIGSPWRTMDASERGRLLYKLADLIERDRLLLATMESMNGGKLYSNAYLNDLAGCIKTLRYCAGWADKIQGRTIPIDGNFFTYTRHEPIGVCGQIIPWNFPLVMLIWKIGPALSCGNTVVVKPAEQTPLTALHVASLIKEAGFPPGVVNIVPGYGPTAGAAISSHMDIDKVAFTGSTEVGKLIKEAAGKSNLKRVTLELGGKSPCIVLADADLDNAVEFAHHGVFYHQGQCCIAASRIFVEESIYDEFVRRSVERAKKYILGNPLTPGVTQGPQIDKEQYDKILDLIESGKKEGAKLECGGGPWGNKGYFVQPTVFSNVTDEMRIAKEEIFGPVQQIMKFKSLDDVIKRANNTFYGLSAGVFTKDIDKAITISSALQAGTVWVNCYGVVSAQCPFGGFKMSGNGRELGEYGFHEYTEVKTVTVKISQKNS
HPGD inh – HPGD (human) dehydrogenase inhibition; P15428; purified HPGD, NADH fluorescence kinetic, PGE2 substrate; AID 894; actives 4.3% (n = 150,000); Potency, µM, without a hit: top-dose activity change, negative = inhibition, usual class: inhibitors; further: potency means the concentration at half of the fitted maximal effect
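NADH formation kinetics: reaction with 30 uM PGE2 and 1 mM NAD+ (final), 20 nM enzyme, Tris-HCl pH 8 with Tween 20, after 15 min compound preincubation at room temperature. Fluorescence change, last versus first of five reads.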
LMNA splice mod – LMNA splicing modulation; HeLa LMNA splicing GFP/RFP minigene ratio, 48 h; actives 0.01% (n = 200,000); Potency, µM (highest dose often 46.1 µM), without a hit: top-dose ratio change, negative = inhibition, usual class: inhibitors; active means well fitted inhibition curve with a large enough effect in the signal ratio, with a control signal flat, not every such curve was filed as active; inconclusive means small, poorly fitted or top-dose-only effect, or effect the other way, or a change in a side signal; the % refers to the signal ratio; further: potency means the concentration at half of the fitted maximal effect
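S3 HeLa cells stably expressing lamin A-EGFP splicing minigene plus DsRed2, 600 cells/well, 48 h compound exposure at 37C. Laser-scanning cytometry; analysed as GFP (500-530 nm)/RFP (575-640 nm) total intensity ratio; 0.5% DMSO vehicle.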
* hit, by the source's call; [ ] = remark or other dose. Rows were chosen to be rich in hits. Some 10% of all compounds tested hit in one or more screens of this group. Unless noted, the call rests on the fitted dose curve; in most records, active means well fitted inhibition curve with a large enough effect (not every such curve was filed as active); inconclusive means small, poorly fitted or top-dose-only effect, or another doubt; inactive means no such curve, though single readings can be large or run the other way. Unless noted, on the % scale 0 is the no-effect control and ±100 the full control effect.

What do the screens show for `COc1cccc(C2C(C)CCC3C(=O)N(C)C(C(C)C)C(=O)N32)c1` (centres undefined)?
ALDH1A1 inh: -2%[13.5 µM]

What do the screens show for `O=C(O)c1ccc(NC(CSCc2ccc(F)cc2)C(=O)O)c([N+](=O)[O-])c1` (centres undefined)?
KinaseGlo FLuc: -2%; PNC assembly inh: inconclusive; IMPase cell inh: -2; ALDH1A1 inh: 22µM*; HPGD inh: -3%; LMNA splice mod: 7%

How did CCOc1ccccc1CNC(=O)CN1C(=O)CCn2nc(-c3cn(C)c4ccccc34)cc21 do in these assays?
LMNA splice mod: 0%[46 µM]

Results for Cn1c(=O)c(-c2cc(F)cc(F)c2)nc2cnc(Nc3ccccc3)nc21 ?
ALDH1A1 inh: 25%; LMNA splice mod: -13%

What do the screens show for `CCc1cccc(NS(=O)(=O)c2c(C)n[nH]c2C)c1`?
KinaseGlo FLuc: 0%; PNC assembly inh: -100*; IMPase cell inh: 4; ALDH1A1 inh: 2%; HPGD inh: -11%; LMNA splice mod: -10%

What do the screens show for `O=C(Cn1c(SCC(=O)N2CCCc3ccccc32)nc2ccccc21)N1CCCC1`?
KinaseGlo FLuc: 0%; PNC assembly inh: -100*; IMPase cell inh: -5; ALDH1A1 inh: -2%; HPGD inh: -9%; LMNA splice mod: -4%

How did COc1ccc(C2=NN(c3ccccc3)C(=O)/C2=C\c2ccc(O)c(OC)c2)cc1 do in these assays?
KinaseGlo FLuc: -21%; ALDH1A1 inh: 20µM*

What do the screens show for `CCCNC(=O)c1ccc(CNc2c(N3CCC(C(=O)OCC)CC3)c(=O)c2=O)cc1`?
KinaseGlo FLuc: -4%; PNC assembly inh: -17; IMPase cell inh: 8; ALDH1A1 inh: inconclusive; HPGD inh: 4.5µM*; LMNA splice mod: -5%

What do the screens show for `O=C(NCc1ccco1)C1CCC(CNS(=O)(=O)c2cccc3cccnc23)CC1` (centres undefined)?
KinaseGlo FLuc: -1%; PNC assembly inh: -24; IMPase cell inh: -7; ALDH1A1 inh: 13µM*; HPGD inh: 20µM*; LMNA splice mod: 10%

Results for NS(=O)(=O)c1ccc(NC(=S)NC2CCCCC2)cc1 ?
KinaseGlo FLuc: 2%; ALDH1A1 inh: -12%; LMNA splice mod: 24%[46 µM]

What do the screens show for `N#CC1=C(N)n2c(s/c(=C\c3ccco3)c2=O)=C(C#N)C1c1ccco1` (centres undefined)?
KinaseGlo FLuc: 0%; PNC assembly inh: 0; IMPase cell inh: 2; ALDH1A1 inh: 22µM*; HPGD inh: -24%; LMNA splice mod: -3%

What do the screens show for `Cn1c(-c2ccc(Cl)cc2)cnc1N`?
KinaseGlo FLuc: 0%; PNC assembly inh: -25; IMPase cell inh: 0; ALDH1A1 inh: 10%; HPGD inh: -5%; LMNA splice mod: -2%

Results for COc1ccc(NC(=O)CC2SC(N)=NC2=O)c([N+](=O)[O-])c1 (centres undefined) ?
KinaseGlo FLuc: 0%; ALDH1A1 inh: 25µM*

How did Cc1ccc(N2C(=O)CN(Cc3sccc3C)C2=S)cc1C do in these assays?
KinaseGlo FLuc: -2%; PNC assembly inh: -26; IMPase cell inh: 9; ALDH1A1 inh: inconclusive; HPGD inh: 3.2µM*; LMNA splice mod: inconclusive

What do the screens show for `Cc1noc2ncnc(N3CCCCC3)c12`?
KinaseGlo FLuc: -1%; ALDH1A1 inh: 32µM*
